Assay outcomes: PubChem, several laboratories
Gli-Sufu block: Gli-Sufu pathway antagonists, primary screen, luciferase luminescence, Sufu-KO-LIGHT cells, uHTS; inhibition, % at 5 µM; hit rate 0.74% among 340,000; Sufu-KO-LIGHT fibroblasts, Gli luciferase reporter luminescence;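 active means inhibition above about 55%, limit read from the data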
697 NFkB inh: inhibitors of PMA/ionomycin-induced NF-kB reporter, 697 cells, primary screen, B-cell NF-kB inhibitor project, cell-based, luminescence, uHTS. 697 B-cell NF-kB luciferase reporter, 16 h. inhibition, % at 4 µM. hit rate 0.33% among 330,000. AID 435022, 2010; in the data active means inhibition above about 35%
TAG inh: inhibitors of triacylglycerol accumulation, primary screen, cell-based, uHTS, fluorescence, H9c2 | H9c2 cells, Nile Red lipid (TAG) fluorescence; cells loaded with 200 µM oleic acid | inhibition, % at 12.5 µM | hit rate 0.66% among 230,000 | AID 651582, 2012;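 active means pattern-corrected inhibition of lipid staining of at least 50% with the nuclear-stain viability signal not falling by more than 50%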
Jurkat NFkB inh: inhibitors of induced NF-kB luciferase reporter, primary screen, TCR NF-kB activation inhibitor project, cell-based, luminescence, uHTS; Jurkat, PMA/ionomycin-induced NF-kB luciferase reporter; inhibition, % at 4 µM; hit rate 0.53% among 330,000; AID 435003, 2010; in the data active means inhibition above about 50%
H9c2 protect: cardioprotection against H2O2-induced cell death, primary screen, uHTS, H9c2 cells, ATPLite luminescence. H9c2 cardiomyocytes, H2O2 injury protection, 2 h. protection from H2O2 cell death, % at 20 µM. hit rate 0.63% among 360,000;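 active means compounds giving at least 50% protection of heart cells from peroxide-induced death in the single-dose screen, raw or plate-pattern-corrected value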
NR2F2 inh: NR2F2 transcriptional activity inhibitors, primary screen, cell-based, luciferase reporter, HEK293T, luminescence; hit rate 0.7% among 370,000; inhibition, % at 8.6 µM; HEK293T NGFI-A luciferase reporter; AID 686940, 2013;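 active means inhibition above a per-plate cutoff, mean inhibition of test wells between control levels plus 3 SD, cut at about 38% in these data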;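 further: cells cotransfected with COUP-TFII expression vector driving the NGFI-A reporter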
Target sequence (P24468 whole entry, looked up): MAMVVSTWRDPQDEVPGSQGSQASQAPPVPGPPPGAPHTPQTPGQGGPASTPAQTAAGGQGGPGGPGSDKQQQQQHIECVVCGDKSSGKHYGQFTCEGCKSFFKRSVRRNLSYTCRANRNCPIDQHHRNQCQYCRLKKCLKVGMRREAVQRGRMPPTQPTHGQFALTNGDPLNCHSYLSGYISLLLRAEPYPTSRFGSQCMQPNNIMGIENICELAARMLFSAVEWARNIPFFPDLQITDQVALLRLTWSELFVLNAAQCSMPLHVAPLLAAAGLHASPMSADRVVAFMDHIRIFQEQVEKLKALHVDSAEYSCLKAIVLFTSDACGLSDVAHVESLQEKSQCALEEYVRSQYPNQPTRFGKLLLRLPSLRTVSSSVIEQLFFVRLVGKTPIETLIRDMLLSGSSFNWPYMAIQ
Gli antag conf: Gli-SUFU pathway antagonists, confirmation, single concentration, luciferase luminescence, Sufu-KO-LIGHT cells. hit rate 40% among 2,500. shares compounds with Gli-Sufu block. AID 602428, 2012. Gli luciferase reporter. inhibition, % at 5 µM;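 active means mean inhibition at 5 µM reaching about 45%, limit read from the data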
Gli cytotox: cytotoxicity in Sufu-KO-LIGHT cells, confirmation, cytotoxicity control for Gli-SUFU antagonist project, cell-based, ATP luminescence, single concentration; shares compounds with Gli-Sufu block; cytotoxicity, % at 5 µM; hit rate 32% among 2,500;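 active means mean cytotoxicity at 5 µM above about 25%, limit read from the data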;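 further: cells exposed to compound overnight for roughly 16 to 18 hours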
Wnt3a cs: Wnt3a reporter signal inhibition, confirmation, counter-screen for Gli-SUFU antagonist project, Wnt-LIGHT cells, luminescence, single concentration. inhibition, % at 6.25 µM. shares compounds with Gli-Sufu block. AID 651995, 2013. hit rate 20% among 2,500. Wnt3a-driven luciferase reporter;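 active means mean inhibition above about 25%, limit read from the data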
Numbers stand for hits; 0 = inactive; - = no result shown. In the library only some 2.6% were active in any assay of this set; here they are far more common.

SMILES | Gli-Sufu block | 697 NFkB inh | TAG inh | Jurkat NFkB inh | H9c2 protect | NR2F2 inh | Gli antag conf | Gli cytotox | Wnt3a cs
Cn1cnnc1SCc1ccc(C(=O)N=Nc2c(O)n(Cc3ccc(Cl)cc3)c3ccccc23)cc1 | 0 | 0 | - | 0 | 53.5 | 0 | 0 | 0 | 0
O=C(C[C@H]1C/C=C\C[C@H](NC(=O)OCC2c3ccccc3-c3ccccc32)C(=O)O[C@H](c2ccccc2)CNC1=O)N[C@H](CO)Cc1ccccc1 | 63 | 0 | 0 | 0 | 0 | - | 54 | 34 | 0
CCOc1ccc(OCc2ccc(C(=O)N/N=C(\C)c3ccccn3)cc2)cc1 | 83 | - | 0 | - | 0 | 0 | 91 | 42 | 72
CC(Oc1ccc(Br)cc1Br)C(=O)Nc1cccnc1Cl (stereo not drawn) | 0 | 0 | 0 | 0 | 0 | 0 | 0 | 0 | 0
COC(=O)[C@]12C[C@H](CC(=O)NCC34CC5CC(CC(C5)C3)C4)C(=O)N(Cc3ccc4c(c3)OCO4)C1=C[C@H](C(C)(C)C)O[C@@H]2C | - | - | - | - | - | 0 | - | - | -
Cc1ccc2nc(/C(C#N)=C\c3ccc(N4CCCCC4)c([N+](=O)[O-])c3)[nH]c2c1 | 0 | 0 | - | 0 | 0 | 0 | 0 | 0 | 0
CCCC1CCC2(CC1)CCC2OC(=O)Nc1ccc2c(c1)OCO2 (stereo not drawn) | - | - | - | - | - | 0 | - | - | -
COc1ccc(NC(=O)CN(C)C(=O)CCCc2nc3ccccc3c(=O)[nH]2)cc1 | 0 | 0 | 0 | 0 | 0 | 0 | - | - | -
CC(C)CC(=O)NC(NCC1CCCO1)C(Cl)(Cl)Cl (stereo not drawn) | 88 | 0 | 0 | 0 | 0 | 0 | 0 | 0 | 0
CC1C/C(=C/c2cccn2C)C(=O)/C(=C/c2cccn2C)C1 (stereo not drawn) | 0 | 0 | 0 | 0 | 0 | 0 | - | - | -
O=C(CN(C(=O)CCC(=O)Nc1nccs1)c1cccc(C(F)(F)F)c1)NCC1CCCO1 (stereo not drawn) | 56 | 0 | - | 0 | 0 | 0 | 0 | 26 | 0
CCOC(=O)[C@]12CCCCC/C=C\1N(Cc1ccc(OC)cc1)C(=O)[C@H]2CC(=O)NCCCCc1ccccc1 | - | - | - | - | - | 0 | - | - | -
CCOC(=O)c1ccc(N2C(=O)c3n[nH]c(C)c3C2c2ccco2)cc1 (stereo not drawn) | 0 | 0 | - | 0 | 0 | 0 | - | - | -
C#CCNC(=O)C[C@H]1C[C@@]2(C(=O)OC)C(=C[C@H](C(C)(C)C)O[C@@H]2C)N(Cc2ccco2)C1=O | - | - | - | - | - | 0 | - | - | -
COc1ccc(/C=C2\SC(=S)N(CCCC(=O)Nc3ccc(C(=O)O)cc3)C2=O)cc1OC | 0 | 0 | 0 | 0 | 0 | 0 | - | - | -
COc1ccc(-n2nc3c(N4CCC(C(=O)NC5CCCCC5)CC4)nnc(C)c3c2C)cc1 | 90.8 | 0 | - | 0 | 0 | - | 0 | 0 | 0
C[C@H]1[C@@H](NC(=O)c2cccc(N(C)C)c2)CC[C@@]23CCCN2C(=O)CCC[C@@H]13 | - | - | - | - | - | 0 | - | - | -
COc1ccc(CCNC(=O)c2cc3c(=O)n4ccccc4nc3n(CCN3CCOCC3)c2=N)cc1 | 66 | 0 | - | 0 | 0 | 0 | 0 | 0 | 0
CCOc1ccc(OCC)c(S(=O)(=O)NCCOC23CC4CC(CC(C4)C2)C3)c1 | 0 | 0 | - | 0 | 0 | 0 | 0 | 31 | 0
COC(=O)C1=C(C)N(Cc2cccc(C(F)(F)F)c2)C(=NCc2ccccc2C(F)(F)F)NC1c1ccc(Cl)cc1 (stereo not drawn) | - | - | - | - | - | 0 | - | - | -
NS(=O)(=O)c1ccc(CCNCc2cc(Br)ccc2OCc2ccccc2F)cc1 | - | 0 | - | 0 | 0 | 0 | - | - | -
C[C@H]1COC(=O)[C@H](NC(=O)OCC2c3ccccc3-c3ccccc32)C/C=C\C[C@H](CC(=O)N(CCO)Cc2ccccc2)C(=O)N1 | 0 | 0 | 0 | 0 | 0 | 0 | - | - | -
CC(C)[C@H](NC(=O)[C@H](C)NC(=O)OC(C)(C)C)C(=O)N1CCC2CCN(Cc3ccccc3)CC21 (stereo partly drawn) | - | - | - | - | - | 0 | - | - | -
CCC(=O)Nc1cccc(-c2ccc(N3CCN(C)CC3)nn2)c1 | 0 | 0 | - | 0 | 0 | - | - | - | -
O=S1(=O)c2ccc(N3CCC[C@H]3CO)cc2OCCCN1C1CC1 | - | - | - | - | - | 0 | - | - | -
SMILES | Gli-Sufu block | 697 NFkB inh | TAG inh | Jurkat NFkB inh | H9c2 protect | NR2F2 inh | Gli antag conf | Gli cytotox | Wnt3a cs
Nc1nc(=O)n(C2CC(O)C(CO)O2)cc1F (stereo not drawn) | 65.7 | - | 0 | - | 0 | 0 | 46.5 | 0 | 45.2
Cc1c(C)n(C)c2ccc(C(=O)NCCCN3CCN(c4ccccc4F)CC3)cc12 | 0 | 0 | - | 0 | 0 | 0 | - | - | -
COCCN(C(=O)CSc1nnc(-c2cccc(F)c2)n1N)c1c(N)n(Cc2ccccc2)c(=O)[nH]c1=O | 0 | 0 | 0 | 0 | 0 | 0 | - | - | -
COc1ccc(NS(=O)(=O)c2cc([N+](=O)[O-])ccc2N/N=C/c2c(C)[nH]c3ccccc23)cc1 | 0 | - | 0 | - | 0 | 0 | - | - | -
COc1cc2ccccc2cc1C(=O)N1CCN(C(C)=O)CC1 | 0 | 0 | 0 | 0 | 0 | 0 | - | - | -
Brc1ccc(C2=Nn3c(Cn4nnc5ccccc54)nnc3SC2)cc1 | 0 | 0 | 0 | 0 | 0 | 0 | 0 | 0 | 0
NS(=O)(=O)c1ccc(CCNCc2cc(Cl)ccc2OCc2ccccc2)cc1 | 56 | 0 | - | 0 | 0 | 0 | 0 | 0 | 0
COc1ccc2nc3oc(C(=O)N4CCN(c5ccccc5F)CC4)cc3cc2c1 | 0 | 0 | 0 | 0 | 0 | 0 | - | - | -
Cc1ccc(C(C#N)c2ccc3c(C(F)(F)F)cc(C(F)(F)F)nc3n2)cc1 (stereo not drawn) | 0 | 0 | 0 | 0 | 0 | 0 | 58.8 | 0 | 52.0
O=C(N[C@@H]1C/C=C\C[C@H](CC(=O)N(CCO)Cc2ccccc2)C(=O)NC[C@@H](c2ccccc2)OC1=O)OCC1c2ccccc2-c2ccccc21 | 67 | 0 | 0 | 0 | 0 | 0 | 65 | 26 | 0
CC(=O)c1ccc(-c2cnc3c(NC=O)cc(-c4ccc(N5CCN(C)CC5)cc4)cn23)cc1 | - | - | 0 | - | 0 | 0 | - | - | -
CCOC(=O)c1cc(NC(=O)COc2ccc([N+](=O)[O-])cc2)cc(C(=O)OCC)c1 | 63 | 0 | - | 0 | 0 | 0 | 0 | 0 | 0
CC(C)n1c(-c2ccco2)csc1=Nc1cccnc1 | 0 | 0 | 0 | 0 | 0 | 0 | 51 | 25 | 0
CCOC(=O)Nc1cc(=O)c([N+](=O)[O-])c(N)[nH]1 | - | - | - | - | - | 0 | - | - | -
CN1CCC(=C2c3ccccc3Sc3ccccc32)CC1 | 56 | - | 0 | - | 0 | 0 | 0 | 37 | 0
Cc1ccc(S(=O)(=O)N2CCCC2C(=O)N2CCc3ccccc3C2)cc1 (stereo not drawn) | - | - | - | - | - | 0 | - | - | -
